For assay [1], the target named is Sphingosine kinase 1 (Homo sapiens) (UniProt Q9NYA1). The following applies: at 1 µM.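 Also: mean SPHK1 inhibition value reported from the GSK PKIS kinase panel screen.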
Assay [2] has as its target T1, Sphingosine kinase 2 (Homo sapiens) (UniProt Q9NRA0).
T1 sequence (whole entry): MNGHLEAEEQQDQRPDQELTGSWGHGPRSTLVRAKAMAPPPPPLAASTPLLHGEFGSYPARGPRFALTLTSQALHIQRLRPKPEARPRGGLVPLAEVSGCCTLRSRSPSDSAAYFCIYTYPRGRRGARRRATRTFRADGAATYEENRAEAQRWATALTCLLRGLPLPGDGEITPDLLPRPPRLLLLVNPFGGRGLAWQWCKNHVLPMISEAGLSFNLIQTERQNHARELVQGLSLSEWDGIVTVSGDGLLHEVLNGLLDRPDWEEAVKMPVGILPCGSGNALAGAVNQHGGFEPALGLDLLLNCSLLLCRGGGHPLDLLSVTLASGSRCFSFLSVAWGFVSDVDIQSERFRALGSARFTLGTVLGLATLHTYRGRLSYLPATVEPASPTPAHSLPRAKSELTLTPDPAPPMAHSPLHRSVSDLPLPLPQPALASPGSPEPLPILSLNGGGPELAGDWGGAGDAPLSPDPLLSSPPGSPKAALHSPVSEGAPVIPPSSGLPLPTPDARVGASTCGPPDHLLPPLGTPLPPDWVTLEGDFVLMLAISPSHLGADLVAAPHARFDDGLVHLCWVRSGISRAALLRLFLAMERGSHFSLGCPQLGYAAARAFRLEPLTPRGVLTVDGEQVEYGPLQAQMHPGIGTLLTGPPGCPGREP
The following applies: at 0.1 µM.

Assay [3] has as its target T1, Sphingosine kinase 2 (Homo sapiens). The following applies: at 1 µM.
Assay [4] deals with Casein kinase II subunit alpha (Homo sapiens) (UniProt P68400). As to conditions: at 0.1 µM.
Casein kinase II subunit alpha (Homo sapiens), sequence (P68400 whole entry, looked up): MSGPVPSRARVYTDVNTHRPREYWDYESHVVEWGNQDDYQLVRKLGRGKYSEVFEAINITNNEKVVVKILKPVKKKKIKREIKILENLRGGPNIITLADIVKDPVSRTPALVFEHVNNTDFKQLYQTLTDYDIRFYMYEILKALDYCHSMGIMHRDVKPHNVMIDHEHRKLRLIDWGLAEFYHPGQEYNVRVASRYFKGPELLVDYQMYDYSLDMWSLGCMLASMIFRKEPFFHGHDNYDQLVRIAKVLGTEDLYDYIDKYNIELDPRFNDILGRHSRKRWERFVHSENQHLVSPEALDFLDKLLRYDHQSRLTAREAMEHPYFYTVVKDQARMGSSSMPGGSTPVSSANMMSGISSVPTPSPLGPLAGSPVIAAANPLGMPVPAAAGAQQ
The target is the same in assay [5]. As to conditions: at 1 µM.
For assay [6], the target named is T2, Inhibitor of nuclear factor kappa-B kinase subunit alpha (Homo sapiens) (UniProt O15111).
T2 sequence (whole entry): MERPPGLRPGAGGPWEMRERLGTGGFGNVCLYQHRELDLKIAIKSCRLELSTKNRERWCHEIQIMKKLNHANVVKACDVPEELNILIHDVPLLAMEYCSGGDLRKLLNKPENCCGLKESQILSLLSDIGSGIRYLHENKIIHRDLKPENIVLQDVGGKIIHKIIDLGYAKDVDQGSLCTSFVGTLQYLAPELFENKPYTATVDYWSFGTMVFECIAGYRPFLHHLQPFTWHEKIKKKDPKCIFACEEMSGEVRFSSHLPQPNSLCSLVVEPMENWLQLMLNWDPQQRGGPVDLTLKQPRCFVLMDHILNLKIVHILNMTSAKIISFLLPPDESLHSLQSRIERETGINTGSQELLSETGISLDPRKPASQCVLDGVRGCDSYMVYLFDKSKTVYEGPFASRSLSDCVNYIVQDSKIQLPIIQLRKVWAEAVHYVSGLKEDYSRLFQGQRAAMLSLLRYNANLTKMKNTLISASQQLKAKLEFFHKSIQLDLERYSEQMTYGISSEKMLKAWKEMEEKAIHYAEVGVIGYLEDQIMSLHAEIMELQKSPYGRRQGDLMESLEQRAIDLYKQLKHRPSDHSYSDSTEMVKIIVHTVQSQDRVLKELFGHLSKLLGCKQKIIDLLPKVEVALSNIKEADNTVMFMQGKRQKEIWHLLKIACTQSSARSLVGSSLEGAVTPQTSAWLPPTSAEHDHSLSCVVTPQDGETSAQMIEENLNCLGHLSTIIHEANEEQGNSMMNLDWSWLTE
The following applies: at 0.1 µM.

Assay [7] deals with T2, Inhibitor of nuclear factor kappa-B kinase subunit alpha (Homo sapiens). The following applies: at 1 µM.
Assay [8] deals with T3, Inhibitor of nuclear factor kappa-B kinase subunit beta (Homo sapiens) (UniProt O14920).
T3 sequence (whole entry): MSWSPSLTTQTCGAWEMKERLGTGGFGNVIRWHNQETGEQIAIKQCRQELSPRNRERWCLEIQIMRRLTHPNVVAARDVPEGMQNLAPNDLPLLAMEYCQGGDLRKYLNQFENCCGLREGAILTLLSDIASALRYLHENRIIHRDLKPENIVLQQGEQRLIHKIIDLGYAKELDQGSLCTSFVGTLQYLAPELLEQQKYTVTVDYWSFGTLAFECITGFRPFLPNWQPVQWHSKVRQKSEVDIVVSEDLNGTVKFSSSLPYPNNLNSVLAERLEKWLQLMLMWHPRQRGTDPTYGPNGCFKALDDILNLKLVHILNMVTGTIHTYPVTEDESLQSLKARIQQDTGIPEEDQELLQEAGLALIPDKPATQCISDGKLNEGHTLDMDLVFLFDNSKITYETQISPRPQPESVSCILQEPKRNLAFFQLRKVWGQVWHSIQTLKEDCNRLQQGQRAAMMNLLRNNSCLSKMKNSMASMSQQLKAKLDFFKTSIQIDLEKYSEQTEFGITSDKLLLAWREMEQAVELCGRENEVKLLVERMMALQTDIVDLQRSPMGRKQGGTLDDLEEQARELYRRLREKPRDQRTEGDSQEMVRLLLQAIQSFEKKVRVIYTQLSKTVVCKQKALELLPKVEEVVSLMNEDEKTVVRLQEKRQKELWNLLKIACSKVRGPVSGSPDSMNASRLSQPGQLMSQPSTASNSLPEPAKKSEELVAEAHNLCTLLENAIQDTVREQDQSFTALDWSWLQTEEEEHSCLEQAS
As to conditions: at 0.1 µM.

Assay [9] addresses T3, Inhibitor of nuclear factor kappa-B kinase subunit beta (Homo sapiens). As to conditions: at 1 µM.
The target in assay [10] is T4, Inhibitor of nuclear factor kappa-B kinase subunit epsilon (Homo sapiens) (UniProt Q14164).
T4 sequence (whole entry): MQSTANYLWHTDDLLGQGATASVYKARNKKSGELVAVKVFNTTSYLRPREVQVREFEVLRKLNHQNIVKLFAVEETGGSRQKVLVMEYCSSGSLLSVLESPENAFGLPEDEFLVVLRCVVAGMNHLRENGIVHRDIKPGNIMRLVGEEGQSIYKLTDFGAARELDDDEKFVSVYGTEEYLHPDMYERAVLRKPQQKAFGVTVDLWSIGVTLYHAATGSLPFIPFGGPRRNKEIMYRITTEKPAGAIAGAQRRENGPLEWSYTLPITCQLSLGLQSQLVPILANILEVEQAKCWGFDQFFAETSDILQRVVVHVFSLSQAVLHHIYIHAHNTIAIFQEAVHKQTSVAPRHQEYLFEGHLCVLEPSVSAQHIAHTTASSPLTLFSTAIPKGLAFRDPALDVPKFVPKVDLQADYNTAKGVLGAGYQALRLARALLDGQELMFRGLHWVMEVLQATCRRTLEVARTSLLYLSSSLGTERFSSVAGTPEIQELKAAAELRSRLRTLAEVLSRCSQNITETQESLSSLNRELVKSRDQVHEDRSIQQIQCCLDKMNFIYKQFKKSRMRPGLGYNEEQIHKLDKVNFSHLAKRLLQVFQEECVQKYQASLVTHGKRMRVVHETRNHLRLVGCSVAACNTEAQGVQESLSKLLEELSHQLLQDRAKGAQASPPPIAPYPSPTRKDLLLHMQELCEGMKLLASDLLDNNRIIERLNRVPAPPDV
The following applies: at 0.1 µM.

The target in assay [11] is T4, Inhibitor of nuclear factor kappa-B kinase subunit epsilon (Homo sapiens). The following applies: at 1 µM.
Assay [12] addresses T5, Serine/threonine-protein kinase Nek1 (Homo sapiens) (UniProt Q96PY6).
T5 sequence (whole entry): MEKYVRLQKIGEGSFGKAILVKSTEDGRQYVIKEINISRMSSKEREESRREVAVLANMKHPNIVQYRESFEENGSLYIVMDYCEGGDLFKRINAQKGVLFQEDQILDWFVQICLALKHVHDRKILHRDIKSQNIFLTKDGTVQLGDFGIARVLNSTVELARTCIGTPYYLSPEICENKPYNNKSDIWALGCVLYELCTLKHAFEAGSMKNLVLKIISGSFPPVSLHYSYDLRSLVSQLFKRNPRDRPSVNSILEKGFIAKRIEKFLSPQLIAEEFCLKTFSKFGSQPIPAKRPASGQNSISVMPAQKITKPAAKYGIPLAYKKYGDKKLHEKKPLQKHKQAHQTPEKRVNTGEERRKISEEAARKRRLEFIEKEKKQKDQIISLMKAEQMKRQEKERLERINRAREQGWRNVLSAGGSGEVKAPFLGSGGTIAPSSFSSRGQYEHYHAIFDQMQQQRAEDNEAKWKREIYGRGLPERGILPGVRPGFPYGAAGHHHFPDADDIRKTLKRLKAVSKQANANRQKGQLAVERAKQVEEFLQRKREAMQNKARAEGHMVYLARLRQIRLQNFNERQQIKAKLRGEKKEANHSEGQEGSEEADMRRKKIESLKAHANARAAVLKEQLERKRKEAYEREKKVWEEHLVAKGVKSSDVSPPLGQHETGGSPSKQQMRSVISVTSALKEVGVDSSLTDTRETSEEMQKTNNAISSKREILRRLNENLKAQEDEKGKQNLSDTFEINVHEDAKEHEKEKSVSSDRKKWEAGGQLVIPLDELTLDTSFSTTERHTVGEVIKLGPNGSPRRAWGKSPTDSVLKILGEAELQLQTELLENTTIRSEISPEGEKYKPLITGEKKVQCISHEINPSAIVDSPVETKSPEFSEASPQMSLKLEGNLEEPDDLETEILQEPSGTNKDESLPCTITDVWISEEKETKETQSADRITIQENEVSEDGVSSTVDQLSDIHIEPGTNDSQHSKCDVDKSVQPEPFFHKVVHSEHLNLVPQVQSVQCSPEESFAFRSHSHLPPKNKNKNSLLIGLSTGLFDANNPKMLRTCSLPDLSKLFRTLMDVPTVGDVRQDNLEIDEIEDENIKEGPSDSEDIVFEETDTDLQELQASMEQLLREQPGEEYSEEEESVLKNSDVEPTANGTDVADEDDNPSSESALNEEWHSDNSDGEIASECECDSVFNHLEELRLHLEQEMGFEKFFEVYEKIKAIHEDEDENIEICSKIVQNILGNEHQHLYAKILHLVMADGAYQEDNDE
As to conditions: at 0.1 µM.

Assay [13] has as its target T5, Serine/threonine-protein kinase Nek1 (Homo sapiens). As to conditions: at 1 µM.
In assay [14] the target is T6, Serine/threonine-protein kinase Nek2 (Homo sapiens) (UniProt P51955).
T6 sequence (whole entry): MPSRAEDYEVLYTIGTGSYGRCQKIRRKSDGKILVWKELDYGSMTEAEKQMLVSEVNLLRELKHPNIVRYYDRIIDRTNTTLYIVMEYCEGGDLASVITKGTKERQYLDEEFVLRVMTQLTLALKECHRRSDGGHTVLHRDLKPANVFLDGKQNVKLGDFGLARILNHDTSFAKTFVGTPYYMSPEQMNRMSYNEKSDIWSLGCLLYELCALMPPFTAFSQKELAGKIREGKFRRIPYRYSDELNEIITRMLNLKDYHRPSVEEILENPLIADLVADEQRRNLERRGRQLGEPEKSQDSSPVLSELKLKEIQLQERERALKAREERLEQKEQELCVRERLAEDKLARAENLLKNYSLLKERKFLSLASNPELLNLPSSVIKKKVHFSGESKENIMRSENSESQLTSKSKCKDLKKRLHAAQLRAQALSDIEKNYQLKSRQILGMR
The following applies: at 0.1 µM.

Assay [15] deals with T6, Serine/threonine-protein kinase Nek2 (Homo sapiens). The following applies: at 1 µM.
For assay [16], the target named is Serine/threonine-protein kinase Nek6 (Homo sapiens) (UniProt Q9HC98). The following applies: at 0.1 µM.
Serine/threonine-protein kinase Nek6 (Homo sapiens), sequence (Q9HC98 whole entry): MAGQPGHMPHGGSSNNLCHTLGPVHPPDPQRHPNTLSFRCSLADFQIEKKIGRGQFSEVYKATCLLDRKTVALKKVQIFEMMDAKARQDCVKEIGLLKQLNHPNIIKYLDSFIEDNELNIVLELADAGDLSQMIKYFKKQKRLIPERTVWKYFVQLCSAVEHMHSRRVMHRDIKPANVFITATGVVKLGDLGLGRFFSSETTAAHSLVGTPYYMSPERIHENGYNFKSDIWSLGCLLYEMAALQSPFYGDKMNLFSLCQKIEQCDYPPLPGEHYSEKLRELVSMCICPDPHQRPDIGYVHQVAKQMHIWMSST
Assay [17] shares this target. The following applies: at 1 µM.
Assay [18] deals with Serine/threonine-protein kinase Nek7 (Homo sapiens) (UniProt Q8TDX7). The following applies: at 0.1 µM.
Serine/threonine-protein kinase Nek7 (Homo sapiens), sequence (Q8TDX7 whole entry, looked up): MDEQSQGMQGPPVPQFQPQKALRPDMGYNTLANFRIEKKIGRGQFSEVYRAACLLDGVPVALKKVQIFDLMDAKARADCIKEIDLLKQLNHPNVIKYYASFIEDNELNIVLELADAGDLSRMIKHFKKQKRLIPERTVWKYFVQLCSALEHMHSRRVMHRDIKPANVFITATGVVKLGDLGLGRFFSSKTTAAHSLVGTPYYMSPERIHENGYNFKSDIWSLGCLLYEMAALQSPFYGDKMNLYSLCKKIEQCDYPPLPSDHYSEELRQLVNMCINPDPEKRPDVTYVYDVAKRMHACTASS
The target is the same in assay [19]. As to conditions: at 1 µM.
In assay [20] the target is T7, Serine/threonine-protein kinase Nek9 (Homo sapiens) (UniProt Q8TD19).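 Also: reported value is the mean percent inhibition of NEK9.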
T7 sequence (whole entry): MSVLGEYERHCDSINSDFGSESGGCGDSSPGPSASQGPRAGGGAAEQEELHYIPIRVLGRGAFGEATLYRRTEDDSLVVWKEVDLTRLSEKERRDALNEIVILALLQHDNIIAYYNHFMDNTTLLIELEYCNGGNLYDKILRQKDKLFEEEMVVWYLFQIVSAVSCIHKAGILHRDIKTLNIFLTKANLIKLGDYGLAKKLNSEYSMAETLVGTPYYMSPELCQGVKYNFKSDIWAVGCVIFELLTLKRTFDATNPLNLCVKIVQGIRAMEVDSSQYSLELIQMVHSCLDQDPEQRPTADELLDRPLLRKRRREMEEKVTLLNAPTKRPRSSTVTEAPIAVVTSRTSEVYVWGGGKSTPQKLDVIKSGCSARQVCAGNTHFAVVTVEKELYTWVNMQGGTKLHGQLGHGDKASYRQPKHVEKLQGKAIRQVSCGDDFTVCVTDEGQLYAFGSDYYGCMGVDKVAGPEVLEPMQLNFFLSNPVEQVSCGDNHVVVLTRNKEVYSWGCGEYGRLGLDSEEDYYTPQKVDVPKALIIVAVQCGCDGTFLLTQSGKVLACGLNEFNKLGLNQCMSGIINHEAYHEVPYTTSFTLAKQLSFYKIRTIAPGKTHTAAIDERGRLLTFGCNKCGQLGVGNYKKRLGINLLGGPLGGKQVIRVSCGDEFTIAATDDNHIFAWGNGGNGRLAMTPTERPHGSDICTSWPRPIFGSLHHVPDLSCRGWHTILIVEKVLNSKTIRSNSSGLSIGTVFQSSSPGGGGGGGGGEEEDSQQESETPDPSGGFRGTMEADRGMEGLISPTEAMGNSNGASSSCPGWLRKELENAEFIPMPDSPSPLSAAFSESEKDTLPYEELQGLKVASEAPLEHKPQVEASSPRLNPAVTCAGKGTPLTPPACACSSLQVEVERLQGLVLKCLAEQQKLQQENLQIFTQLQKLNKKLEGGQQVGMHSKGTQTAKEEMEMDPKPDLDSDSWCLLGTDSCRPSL
The following applies: at 0.1 µM.

Sphingosine kinase 1 (Homo sapiens), sequence (Q9NYA1 whole entry): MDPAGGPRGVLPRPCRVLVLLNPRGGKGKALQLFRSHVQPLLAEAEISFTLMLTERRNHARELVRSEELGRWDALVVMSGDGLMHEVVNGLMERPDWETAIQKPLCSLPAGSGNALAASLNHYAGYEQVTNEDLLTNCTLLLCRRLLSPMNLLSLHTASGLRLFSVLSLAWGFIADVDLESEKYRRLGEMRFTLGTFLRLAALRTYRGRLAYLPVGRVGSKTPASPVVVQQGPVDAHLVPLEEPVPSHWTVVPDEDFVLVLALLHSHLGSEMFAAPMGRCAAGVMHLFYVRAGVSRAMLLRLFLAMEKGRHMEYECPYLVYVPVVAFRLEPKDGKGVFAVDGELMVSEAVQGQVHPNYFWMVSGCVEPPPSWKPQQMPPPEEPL

For `OCCCNc1nccc(-c2c(-c3ccc(F)cc3)nn3cc(C(F)(F)F)ccc23)n1`, the inhibition in assay [1] is -0.86%; in [2], 1.62%; in assay [3], -1.3%; in assay [4] it was 1.23%; in assay [5], 6.41%; in assay [6] it was -2.66%. Also, the inhibition in assay [7] is 1.51%; in assay [8], 1.75%; in assay [9] it was -0.39%; in assay [10], 0.9%; in [11], 0.15%; in assay [12], -0.37%. Further, the inhibition in assay [13] is 0.3%; in assay [14], 2.83%; in assay [15], 2.24%; in [16], 4.06%; in assay [17], -0.92%; in assay [18], 2.99%. In addition, the inhibition in assay [19] was -4.27%; in assay [20] it was 7.44%.

The values above are taken from ChEMBL document CHEMBL1961873, “Compounds: GSK PKIS; Assays: Nanosyn kinase panel” (2012).
